Rows were chosen to be rich in hits. Some 4.2% of all compounds tested hit in one or more screens of this group.
VDR inh – Inhibitors of the vitamin D receptor (VDR): qHTS. Vitamin D3 receptor (Homo sapiens), P11473. VDR-SRC2-3 peptide fluorescence polarization, 2 h. Potency, µM, for the others: max response, negative = inhibition, most hits filed as inhibitors. hit rate 0.93% among 400,000. AID 504847, 2011
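After 23 nl compound addition and a short centrifugation, plates sat for 2 hours at ambient temperature; polarization of fluorescence then indicated loss of VDR binding to peptide SRC2-3.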
PLK1 PBD block – qHTS for Inhibitors of PLK1-PDB (polo-like kinase 1 - polo-box domain): Primary Screen | Serine/threonine-protein kinase PLK1 (Homo sapiens), P53350 | Plk1 PBD binding of FITC phosphopeptide, fluorescence polarization | Potency, µM, for inactives: max response, negative = inhibition, usual class: inhibitors | hit rate 2.8% among 360,000; also: series mostly up to about 57 µM; nearly all actives have a fitted effect of over 65% in size
Sfp inh – qHTS Assay for Inhibitors of Bacillus subtilis Sfp phosphopantetheinyl transferase (PPTase); 4'-phosphopantetheinyl transferase ffp (Bacillus subtilis), Q9F4F7; Biochemical Sfp PPTase activity, qHTS; Potency, µM, inactives show largest response in the series, negative = inhibition, most hits filed as inhibitors; hit rate 3.5% among 310,000;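 also: the enzyme is Sfp with the accession as filed and its product quenches rhodamine fluorescence; 0% = enzyme reaction without inhibitor and -100% = no enzyme wells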
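Sfp 15 nM + cpd, 15 min RT; start w/ rhodamine-CoA 5 uM, BHQ-2-YbbR 12.5 uM (final); 50 mM Hepes pH 7.6, 10 mM MgCl2, 0.01% NP-40, 0.01% BSA; read 525/598 nm at 0 and 30 min.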
ALOX12 inh – Primary qHTS assay for inhibitors of human arachidonate 12S-lipoxygenase (ALOX12): Round 2. Polyunsaturated fatty acid lipoxygenase ALOX12 (Homo sapiens), P18054. purified 12hLO, xylenol orange hydroperoxide absorbance. Potency, µM (top dose mostly 108 µM), without a hit: at the top dose activity change, negative = inhibition, actives largely listed as inhibitors. hit rate 1.1% among 580,000
Target sequence (P18054 whole entry, looked up): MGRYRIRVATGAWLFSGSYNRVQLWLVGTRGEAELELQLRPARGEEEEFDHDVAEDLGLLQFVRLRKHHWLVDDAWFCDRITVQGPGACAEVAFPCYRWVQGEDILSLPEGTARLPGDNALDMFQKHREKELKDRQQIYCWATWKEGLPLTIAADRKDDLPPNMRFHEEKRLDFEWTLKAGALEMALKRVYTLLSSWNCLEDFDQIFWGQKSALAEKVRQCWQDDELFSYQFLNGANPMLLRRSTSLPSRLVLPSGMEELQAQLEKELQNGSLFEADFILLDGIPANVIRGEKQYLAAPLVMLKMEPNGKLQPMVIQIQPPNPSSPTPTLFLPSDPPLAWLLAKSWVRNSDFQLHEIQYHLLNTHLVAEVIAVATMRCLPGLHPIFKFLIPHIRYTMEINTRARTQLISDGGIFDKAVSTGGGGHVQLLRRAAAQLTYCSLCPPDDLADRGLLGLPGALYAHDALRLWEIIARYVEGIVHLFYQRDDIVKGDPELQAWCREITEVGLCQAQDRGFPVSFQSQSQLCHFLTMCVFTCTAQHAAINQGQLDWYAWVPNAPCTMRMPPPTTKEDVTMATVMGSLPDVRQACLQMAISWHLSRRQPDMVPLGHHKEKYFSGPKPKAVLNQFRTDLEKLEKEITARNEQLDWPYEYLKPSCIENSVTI
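Purified human 12hLO (150 nM final) in 25 mM Hepes, 0.01% Triton X-100, pH 7.0 was preincubated 15 min at room temperature with compound. Then 40 uM arachidonic acid was added, 30 min. Hydroperoxide was read by Fe-XO absorbance ratio 573/405 nm.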
* hit, by the source's call; u = inconclusive; x = not tested or not shown; ! = not confirmed by another sample. Calls follow the shape of the dose curve; as a rule, active = well fitted curve in the direction sought with a large enough effect; inconclusive = small, poorly fitted or top-dose-only effect, or another doubt; inactive = no such curve, though single readings can be large; an effect the other way counts as inactive or inconclusive. Unless noted, % is scaled to controls: 0 for no effect and ±100 for the full control effect; potency is read from the fitted curve at half-maximal effect.

SMILES | VDR inh | PLK1 PBD block | Sfp inh | ALOX12 inh
CCCNC(=O)c1nc(C)n(-c2cc(Cl)ccc2Cl)n1 | -0.3% | 21.2µM* | -0.8% | -6.1%
CSc1ccc(N/N=C(/C#N)S(=O)(=O)C(C)(C)C)cc1 | -9.9% | 21.2µM* | 1.5% | u
CC(C(=O)Nc1ccccc1C(=O)N1CCOCC1)N(c1ccccc1)S(C)(=O)=O (stereo not given) | u | 26.7µM* | 20.6% | 0.0%
CC(C)(C)OC(=O)C[C@H]1C/C=C\C[C@@H](CC(=O)N(CCO)Cc2ccccc2)C(=O)N2CCC[C@@H]2COC1=O | -22.9% | -0.3% | x | -0.6%
CCN1/C(=C2\C(=O)N(C)C(=S)N2C)C=Cc2cc(C)ccc21 | 4.2% | -5.8% | 44.7µM* | -2.3%
CCN(C[C@H]1N[C@@](Cc2ccccc2)(C(=O)OC)[C@H]2C(=O)N(Cc3ccccc3)C(=O)[C@@H]12)C(C)=O | -2.3% | -12.4% | x | -13.7%
COc1ccc(C(=O)NCC(=O)OCC(=O)Nc2cc([N+](=O)[O-])ccc2F)cc1 | u | -18.7% | 11.0% | -4.2%
CCCN(CCC)C(=O)C1CCCN(c2ncnc3onc(-c4ccc(F)cc4)c23)C1 (stereo not given) | 6.8% | x | x | -0.1%
O=C(CSc1nc2cc(S(=O)(=O)N3CCOCC3)ccc2o1)NC1CCCc2ccccc21 (stereo not given) | u | 6.7µM* | 10µM* | 0.7%
COc1cccc(-c2nc(CS(=O)(=O)CC(=O)Nc3cccc(C(C)=O)c3)c(C)o2)c1 | u | 23.8µM* | 12.0% | u
CCCCN(C(=O)NC(=O)C1=C(N2CCOCC2)/C(=C/c2ccccc2)CC1)S(C)(=O)=O | -8.7% | 33.6µM*! | -2.9% | -26.0%
Cc1nc(-c2cc(-c3ccc(Cl)cc3)no2)cs1 | -13.7% | 2.0% | 13.6% | 0.0%
COc1ccccc1CNC(=O)CC(NS(=O)(=O)c1ccc(C)cc1)c1ccco1 (stereo not given) | u | 26.7µM* | 2.9% | 49.2%
Cc1cc(C)n(Cc2ccc(C(=O)O)cc2)n1 | -0.1% | -2.7% | 7.4% | -24.0%
N#Cc1c(-c2ccccc2)nc(SCC(=O)Nc2ccccc2)[nH]c1=O | -4.9% | -5.3% | 34.2% | -28.5%
CC1CCC(C)[S+]1c1cc(O)ccc1O (stereo not given) | x | x | x | 10µM*
O=C(c1ccccc1F)N1CCc2nc(C3CC3)nc(-c3ccc(Cl)cc3)c2C1 | x | x | x | 44.7µM*
CCc1nn(CC(=O)NCCCc2ccccc2)c(=O)c2cc3cc(F)ccc3n12 | 1.7% | -4.1% | -19.3% | u
Cc1ccc(-c2cc(C(F)(F)F)n3nc(C(=O)Nc4ccon4)cc3n2)cc1C | 89.1µM* | -13.2% | 18.6% | -9.2%
O=C(CN1C(=O)CCC1=O)Nc1nc(-c2ccccn2)cs1 | -19.8% | -12.6% | 50.1µM* | -1.0%
COc1ccc(Cc2c(-c3ccc(C)cc3)nc3ccc(Cl)cn23)c(C)c1 | x | -2.2% | x | 39.8µM*
CCOCCCn1c(=N)c(S(=O)(=O)c2ccc(Cl)cc2)cc2c(=O)n3cccc(C)c3nc21 | -9.5% | x | x | -21.5%
N#CC1=C(N)C2=CCCC[C@H]2[C@H](c2cccc(F)c2)C1(C#N)C#N | u | -27.0% | 9.6% | u
O=c1[nH]nc(Cc2ccc(-c3ccc(Cl)cc3)o2)c2ccccc12 | -13.1% | -7.6% | 56.2µM* | u
O=C(/C=C/c1ccccc1)c1ccc(O)cc1 | 44.7µM* | x | -13.9% | x
SMILES | VDR inh | PLK1 PBD block | Sfp inh | ALOX12 inh
CCCCCC(=O)Nc1c2c(nc3ccccc13)CCC2 | 1.6% | -6.6% | 0.8% | -2.2%
COc1ccc(Br)cc1S(=O)(=O)N1CCOCC1 | 6.0% | 0.7% | 10.3% | 12.2%
Oc1ccc(/C=N/N2CCN(C3c4ccccc4-c4ccccc43)CC2)cc1O | -0.9% | -4.5% | 56.2µM* | 17.8µM*
CC1CCCCC1NCC(=O)Nc1ccccc1-c1ccccc1 (stereo not given) | -4.6% | -17.1% | 79.4µM* | u
Cc1ccc(CC(=O)NCCCc2ccccc2)cc1 | 11.7% | -8.5% | -0.5% | 0.0%
Cc1ccc(C(=O)Nc2sc3c(c2C(=O)O)CCCCC3)o1 | -16.6% | -9.6% | -1.3% | 0.0%
COCOc1cc(OC)ccc1C(=O)/C=C/c1cccc(C(F)(F)F)c1 | 28.2µM* | x | -3.3% | x
C=CCN1C(c2ccccc2)=CS/C1=C(\C#N)c1nnc2n1CCCCC2 | 2.1% | -16.9% | 63.1µM* | -21.7%
CCC(C(=O)N1CCN(c2ncccn2)CC1)c1ccccc1 (stereo not given) | -25.6% | 23.8µM* | 18.5% | -18.9%
CC(C)C1C(c2ccccc2)NC(c2ccccc2)CC1(O)c1ccc(F)cc1 (stereo not given) | -3.3% | 2.1% | 56.2µM* | 1.5%
C/C=C\C=C/C(=O)Nc1cccc(C2=NOC3(C2)C[C@@H](C(N)=O)N(C(=O)/C=C/CC)C3)c1 (stereo not given in full) | -20.6% | u | 14.1µM* | x
O=C(COc1ccc(Br)cc1)N/N=C1/SCC(=O)N1Cc1ccco1 | u | 23.8µM* | -2.1% | 0.0%
CCN1C(=O)/C(=C2\C=Cc3ccccc3N2CC)OC1=S | -1.0% | -3.0% | x | -26.5%
Nc1ccc(Br)c2c1C(=O)c1ccccc1C2=O | -8.0% | -26.8% | 50.1µM* | x
Cc1oc2c(cc(NS(=O)(=O)c3ccc(Cl)cc3)c3ccccc32)c1C(=O)O | -3.6% | u | -26.3% | 39.8µM*
CCC1CCCCN1CCCNC(=O)c1cc2c(=O)oc3ccc(C)cc3c2s1 (stereo not given) | -5.5% | -5.3% | -2.9% | -0.2%
O=C(Nc1ccc(-c2nc3cc(Cl)ccc3o2)cc1)c1cc(Br)ccc1Cl | -15.3% | x | x | 2.8%
CCc1ccc(Nc2n[n+](-c3ccccc3)c(-c3ccc(N(CC)CC)cc3)s2)cc1 | -4.3% | 49.1% | 50.1µM* | 39.8µM*
COc1ccc(N=C2C(=Nc3ccc(OC)cc3)N(c3ccccc3)C(=S)N2C(=O)c2ccc(Cl)cc2)cc1 | -13.3% | -9.0% | 50.1µM* | -28.4%
Cc1csc(NC(=O)CS(=O)(=O)Cc2ccccc2)n1 | 22.0% | -29.0% | -5.2% | 1.6%
COC(=O)c1ccc2cc(OC)c(OC)cc2c1 | x | -11.6% | x | 23.8%
COCOc1cc(OC)ccc1C(=O)/C=C/c1ccc2c(c1)OCO2 | x | x | 15.5% | x
C=C1CCC[C@]2(C)C[C@H]3OC(=O)[C@H](CNCCc4ccccc4OC)C3CC12 (stereo not given in full) | -15.1% | x | 56.2µM* | -6.7%
COc1cc(/C=C2\SC(N)=NC2=O)cc(OC)c1 | u | 13.4µM* | -0.1% | 0.0%
CSc1nnc2c3cc(C)ccc3n(Cc3ccccc3)c2n1 | -14.2% | -9.0% | 56.2µM* | 288.2%
C#CCSc1nc(-c2cccs2)ccc1C#N | -0.2% | -7.0% | -9.4% | 0.9%
O=C(CSc1nc(-c2ccc(F)cc2)cs1)Nc1ccccn1 | -3.2% | -0.4% | -5.5% | -4.1%
COc1ccc(OC)c(C(=O)CSc2nnnn2C)c1 | 1.5% | -2.4% | u | 36.6%
Cc1ccc(NC(=S)NC(=O)c2ccc(F)cc2)cc1S(=O)(=O)Nc1ccccc1Cl | -10.2% | -19.2% | 15.3% | 5.01µM*

Screening data: PubChem, National Center for Advancing Translational Sciences (NCATS)
